Compound activity deposited in PubChem by National Center for Advancing Translational Sciences (NCATS).
SNCA viab count: reduces viability of HEK-293 SNCA reporter cells. Potency, µM (titrated, usually from 57.1 µM), most hits filed as cytotoxic. 0.12% of 150,000 active. HEK-293-SNCA-luc viability, GF-AFC fluorescence, 24 h. AID 1671193; further: nearly all actives have a fitted effect of over 30% in size
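Cytotoxicity counterscreen: after 24 h compound treatment of genome-edited SNCA-luciferase HEK-293 cells, live-cell protease substrate GF-AFC read by fluorescence after 30 min; activity scaled between DMSO (0%) and medium-only (-100%), curves Hill-fitted.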
KDM5B inhibitor: inhibitors of human KDM5B histone demethylase | Q9UGL1 | KDM5B demethylase, FDH-coupled NADH fluorescence (FDH is formaldehyde dehydrogenase) | Potency, µM (highest dose often 57.7 µM), usual class: inhibitors | 2.6% of 220,000 active | AID 1347165; further: nearly all actives have a fitted effect of over 70% in size
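Coupled FDH/NAD⁺ fluorescence readout. KDM5BΔAP 200 nM final; compound titration, 10 min RT preincubation; substrate mix 12.5 µM H3K4me3, 25 µM 2-OG, 50 µM Fe(II), 100 µM ascorbate, 0.25 mM NAD⁺, 0.25 U/mL FDH; ΔRFU over 30 min.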
SNCA expr inh: SNCA gene expression inhibition | HEK-293 SNCA-luciferase knock-in, luminescence, 24 h | Potency, µM (titrated, usually from 57.2 µM), most hits filed as inhibitors | 0.17% of 140,000 active | AID 1671194; further: nearly all actives have a fitted effect of over 45% in size
IP6K1 inhibitor: inhibitors of human IP6K1; Q92551; IP6K1 kinase, ADP-Glo luminescence, 2 h; hits give low values; activity change, % (series mostly up to about 58 µM); 0.81% of 140,000 active; AID 1645851; in the data active means activity change below about -25%
Target sequence (Q92551 whole entry, looked up): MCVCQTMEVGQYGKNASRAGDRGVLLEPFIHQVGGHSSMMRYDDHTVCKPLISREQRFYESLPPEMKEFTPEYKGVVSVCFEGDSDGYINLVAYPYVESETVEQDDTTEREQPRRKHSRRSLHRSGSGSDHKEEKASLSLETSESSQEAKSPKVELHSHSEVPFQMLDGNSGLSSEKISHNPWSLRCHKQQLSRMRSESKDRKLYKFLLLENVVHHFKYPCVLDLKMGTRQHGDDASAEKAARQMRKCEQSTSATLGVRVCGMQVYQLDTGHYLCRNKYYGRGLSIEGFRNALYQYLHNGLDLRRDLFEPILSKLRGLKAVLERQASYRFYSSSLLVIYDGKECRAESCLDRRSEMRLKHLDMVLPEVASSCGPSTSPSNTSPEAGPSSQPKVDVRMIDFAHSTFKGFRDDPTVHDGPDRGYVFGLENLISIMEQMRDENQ
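ADP-Glo luminescence measures ADP made by human IP6K1 during a 2 h RT reaction with ATP/IP6 (mix at 1.3 mM/130 uM); top library doses 57.5 and 19.1 uM final.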
Of the large screens only hits and unclear results are named; the others gave an inactive call. Shown are actives, neighbours in structure and some others; about 3% of the full set was active somewhere. Unless noted, the call rests on the fitted dose curve; in most records, active means well fitted curve in the direction sought with a large enough effect; inconclusive means small, poorly fitted or top-dose-only effect, or another doubt; inactive means no such curve, though single readings can be large; an effect the other way counts as inactive or inconclusive.

CN(C)CCNC(=O)c1cc2cn(C3CC3)cc2s1	KDM5B inhibitor 13µM
c1ccc(CN2CCNc3cnc(-c4ccc(N5CCOCC5)cc4)cc3C2)cc1	SNCA viab count inconclusive, KDM5B inhibitor 35µM, SNCA expr inh inconclusive
CC(=O)Nc1ccc(NC(=O)CC2C=CCC2)cc1 (stereo not given)	none (no result: SNCA viab count, SNCA expr inh, IP6K1 inhibitor)
CN(C)c1ccc(CN2CCNc3cnc(-c4ccccc4)cc3C2)cc1	KDM5B inhibitor inconclusive
O=C(Nc1ccc(-c2nnc3n2CCCC3)cc1)C1CCCC1	none
Cc1ccc(-c2ccc3nnc(CNC(=O)c4cc(F)ccc4F)n3n2)cc1	KDM5B inhibitor 25µM
Cn1cccc1CN1CCC(N2CCOCC2=O)CC1	KDM5B inhibitor inconclusive, SNCA expr inh inconclusive
NCC1Cn2cccc2CN1Cc1ccccc1 (stereo not given)	KDM5B inhibitor 16µM
CCC(C(=O)N1CCN(Cc2ccc(C)c(C)c2)C(=O)C1)n1cccn1 (stereo not given)	none
CCC(=O)Oc1ccc2c(=O)c(-c3nc4ccccc4s3)c(C)oc2c1	none (no result: SNCA viab count, SNCA expr inh, IP6K1 inhibitor)
CC(C)(C)C(=O)N[C@H]1CO[C@H]2[C@@H]1OC[C@@H]2Nc1nccc(-c2cccc(F)c2)n1	KDM5B inhibitor inconclusive
Cc1cccc(C)c1NC1=NS(=O)(=O)c2ccccc21	none (no result: SNCA viab count, SNCA expr inh, IP6K1 inhibitor)
CC(=O)Nc1ccc(NC(=O)c2c(C)oc3ccn(Cc4ccc(F)cc4)c(=O)c23)cc1	KDM5B inhibitor 28µM
O=C(NC1CCCCC1)c1ccc2nnc(-c3cc(C(F)(F)F)cc(C(F)(F)F)c3)n2c1	none (no result: KDM5B inhibitor)
COc1ccccc1-c1cnc(NC(=O)c2cnccn2)c2c1CCO2	KDM5B inhibitor 35µM
COc1ccc(C(=O)Nc2ccc(N3CCCCC3)cc2)cc1S(=O)(=O)NC1CC1	none (no result: SNCA viab count, SNCA expr inh, IP6K1 inhibitor)
Clc1ccccc1COc1ccc(CNCc2cccnc2)cc1	none (no result: SNCA viab count, SNCA expr inh, IP6K1 inhibitor)
COc1ccc2[nH]c3c(c2c1)CCNC31CCN(C(=O)c2ccc(OC)nc2OC)CC1	KDM5B inhibitor inconclusive
C=CC(=O)Nc1cccc(Nc2nc(Nc3ccc(OCCOC)cc3)ncc2F)c1	SNCA viab count 9.5µM (no result: KDM5B inhibitor, SNCA expr inh)
COc1cccc(Nc2ccc3c(n2)C(C)(C(=O)NCc2ccco2)CN(C)C3)c1 (stereo not given)	KDM5B inhibitor 28.2µM
O=C1CCC2(C(=O)NCc3ccc(F)cc3)CCCC=C2N1C1CCCC1 (stereo not given)	none (no result: KDM5B inhibitor)
NC(=O)c1cccc(-c2cc3c(cn2)CN(Cc2ccccc2)CCN3)c1	KDM5B inhibitor 32µM
CC1(COCC2CC2)COc2ccc(C(=O)Nc3ccccc3)cc2N1 (stereo not given)	KDM5B inhibitor 25.1µM
Cc1ccc(/C=C/c2nc3ccccc3n2S(=O)(=O)c2ccc(Br)cc2)cc1	KDM5B inhibitor inconclusive, SNCA expr inh inconclusive
S=C(NCc1ccc(Cl)cc1)Nc1ccc(Br)cc1	none (no result: SNCA viab count, SNCA expr inh, IP6K1 inhibitor)
O=C(c1cc2n(n1)CC(c1ccc3c(c1)OCO3)OC2)N1CCCC1 (stereo not given)	SNCA viab count inconclusive, KDM5B inhibitor 28µM
COc1ccc(-c2cc(C(=O)NCc3cccnc3)c3c(c2)N(C)CCO3)cn1	KDM5B inhibitor inconclusive
Cc1cccc(C(=O)NCCC(=O)NCC2CCCCC2)c1	none (no result: SNCA viab count, SNCA expr inh, IP6K1 inhibitor)
O=C(NCc1ccccn1)C1CCCCN1Cc1ccc(-c2ccsc2)cc1 (stereo not given)	none (no result: KDM5B inhibitor)
CNC(=O)c1ccc2ccnn2c1	KDM5B inhibitor 35µM
COc1cc2c(cc1OC)C(C[C@H]1CN(C(=O)C(C)(C)C)CC[C@H]1CC(=O)O)=NCC2	none
O=C(Nc1ccc2c(c1)CCC2)c1cc2n(n1)CC(c1ccc(Cl)cc1)OC2 (stereo not given)	KDM5B inhibitor 32µM
COc1ccc(Cl)cc1-c1ccc2c(c1)C(=O)N1CCN(C(=O)CC3(CC(=O)O)CCCC3)C[C@H]1C(=O)N2	none
O=C(Nc1ccc(C2(C(=O)N3CCN(c4ccccn4)CC3)CCC2)cc1)C1CC1	KDM5B inhibitor 18µM
C=CCNC(=O)c1ccc2cncn2c1	KDM5B inhibitor 32µM
CC(C)N1C(=O)CO[C@H]2CCN(Cc3ccccn3)CC[C@@H]21	KDM5B inhibitor 35µM
O=C(Nc1ccc(F)cc1)c1cc2n(n1)CC(c1ccc3c(c1)OCO3)OC2 (stereo not given)	KDM5B inhibitor inconclusive, SNCA expr inh inconclusive
COc1cccc(CN2CC(Oc3ccccc3C(=O)NCc3ccccc3)C2)c1	none
COc1ccccc1-c1nc(C2CC(=O)N(C3CCCCC3)C2)no1 (stereo not given)	KDM5B inhibitor 20µM
CC(C)Cc1cnc2c(c1SCC(=O)NC(C)C)c(=O)n(C)c(=O)n2C	none (no result: SNCA viab count, SNCA expr inh, IP6K1 inhibitor)
COCc1nc2nc(-c3ccccc3)c(-c3ccc([S+](C)(=O)[O-])cc3)cc2n1C	KDM5B inhibitor 35µM
Cc1cn2nc(C(=O)N3CCCC3)cc2c(N2CCSCC2)n1	KDM5B inhibitor 28µM
Cc1ccccc1-n1nc(-c2c(C)nc3scc(CC(=O)NCC(C)C)n3c2=O)cc1C	KDM5B inhibitor 28µM
COc1ccc(-c2nc(-c3c(C)noc3C)cc3cc(CO)oc23)cn1	KDM5B inhibitor 35.5µM
O=C(c1nnn2cc(-c3ccccc3)[nH]c(=O)c12)N1CCCCCC1	KDM5B inhibitor inconclusive
CN1Cc2ccc(N3CCOCC3)nc2C(C)(C(=O)NCCCn2ccnc2)C1 (stereo not given)	KDM5B inhibitor 31.6µM
CC(C)COC(=O)N1C[C@H](C(N)=O)[C@H]2c3ccccc3N(CC3CC3)C(=O)[C@]21C	none (no result: SNCA viab count, KDM5B inhibitor, SNCA expr inh)
COc1ccc(F)cc1C(=O)NCc1cc2n(n1)CCN(C(=O)N(C)C)C2	none
Cn1ncc2c(C(=O)NCc3ccc(Cl)cc3)cc(-c3cccnc3)nc21	none (no result: KDM5B inhibitor)
CC(C)c1noc(-c2cn(C3CCN(C(=O)c4cccc5[nH]ccc45)C3)nn2)n1 (stereo not given)	KDM5B inhibitor 22µM, SNCA expr inh inconclusive
Cc1nc(-c2ccccc2)n(Cc2cc(=O)n3ccccc3n2)c(=O)c1CCO	KDM5B inhibitor 22.4µM
COc1cccc(-c2cccc(CCOc3cnc4c(ccn4CC(=O)O)c3)c2)c1	KDM5B inhibitor 32µM
COc1ccccc1-c1cccc(CN2CCCC(C(=O)NCc3cccc(F)c3)C2)c1 (stereo not given)	SNCA expr inh inconclusive (no result: KDM5B inhibitor)
COc1ccc(NC(=O)c2cc(-c3ccccc3C(F)(F)F)nc3c2cnn3C)cc1OC	none (no result: SNCA viab count, KDM5B inhibitor, SNCA expr inh)
O=C(O)c1cnc(NCc2cccnc2)nc1-c1ccc(Cl)cc1	KDM5B inhibitor 32µM
COc1ccc(-c2ccnc(N[C@H]3CO[C@H]4[C@@H]3OC[C@@H]4NC(=O)Nc3cccc(C#N)c3)n2)cc1	KDM5B inhibitor 25µM, SNCA expr inh inconclusive
